This note sets out measurements from PubChem BioAssay (EPA / NIEHS).

Active and inactive are the calls of the source. Rule for the calls: active = hit-call score of the fitted dose curve at least 0.9, where 1 is the maximum; inactive = score below 0.9.

Read-out in the experiment: Early growth response protein 1 (EGR1) transcription factor, EGR1 (gene 1958)
The experiment in a line: LTEA_HepaRG_EGR1: Life Technologies and Expression Analysis (LTEA) Assay for Early growth response protein 1 (EGR1) transcription factor using HepaRG (AID 2283490). The conditions noted are these: mRNA level, 48 h; actives raise or lower the signal. On the procedure: LTEA_HepaRG is a cell based, multiplexed-readout assay that uses HepaRG, a human liver cell line, with measurements taken at 48 hours after chemical dosing on a 96-well plate.LTEA_HepaRG_EGR1 is one of 102 assay component(s) measured in the LTEA HepaRG cell culture assay. It is a marker of Cell proliferation, survival, death.Data from the assay component LTEA_HepaRG_EGR1 was analyzed into 1 endpoint. This assay endpoint, LTEA_HepaRG_EGR1, was analyzed with bidirectional fitting relative to DMSO as the negative control and baseline of activity. Using a type of inducible reporter, measures of mRNA induction for gain or loss-of-signal activity can be used to understand regulation of transcription factor activity. To generalize the intended target to other relatable targets, this assay endpoint is annotated to the dna binding intended target family, where the subfamily is zinc finger.
A total of 1060 chemcials from the ToxCast library were tested in eight-point concentration-response experiments. Cell culture and cytotoxicity assays were conducted at Thermo Fisher Scientific's Custom Services facility (Madison, WI). A single lot of human HepaRG cells (Thermo Fisher Scientific, Frederick, MD) was used for the cell culture experiments. 96-well format collagen type I coated plates of human HepaRG cells were prepared using established methods. Briefly, cryopreserved HepaRG cells were thawed, plated at a density of approximately 100,000 cells/well in HepaRG Thaw, Plate, and General Purpose media (HPRG770, Thermo Fisher Scientific), and incubated for 48 hours. 0.5% DMSO was selected as vehicle control to balance the requisite need of DMSO in HepaRG cultures to maintain differentiation (for example, baseline metabolism, proportions of hepatocytes vs. cholangiocytes), while enabling further hepatic receptor pathway activation (for example, PXR and CAR) in response to chemical exposure. 48 hours after plating, the culture medium was replaced with HepaRG Serum-Free Incudtion Media. Cells were exposed to each test chemical in duplicate and maintained in CO2 incubators for another 48 hours. Chemical plates were thawed to room temperature and 200x concentrations of treatment groups were prepared. 8-point conentration-reponse curves were made with the highest exposure at 100 uM, followed by half-log dilutions, all in 0.5% DMSO. Each test plate contained variouse controls, induction positive controls (1mM phenobarbital), cytotoxicity positive controls ([…] aflatoxin B1), vehicle controls (0.5% DMSO), and total lysis controls (0.5% DMSO). Cell morphology images were taken using an Essen IncuCyte FLR automated microscope, with six 96-well plates imaged in about 24 minutes. Images were captured and exported and JPEG files. Spent culture media was transfered to black-well plates for the LDH assay, and remaining media was sorted at -80 C for later use. Cells were treated with RLT buffer and frozen until shipped for gene expression analysis. Total RNA was isolated from the cell suspension in 75 uL of Buffer RLT (Qiagen, Germantown, MD 20874) by Quintiles/Expression Analysis (Durham, NC) using a custom isolation procedure. Total RNA from each plate well was transferred to a preamplification plate. Fluidigm's 96.96 Dynamic ArrayTM (Fluidigm, Amsterdam, the Netherlands) technology was used for gene expression analyses by quantitative reverse transcription polymerase chain reaction (qRT-PCR, performed by Quintiles/Expression Analysis, Durham, NC)89. Standard TaqManTM Assays (Applied Biosystems/ThermoFisher Scientific, Foster City, CA) were used to assess the expression of 93 genes selected based on their selectivity and sensitivity to important hepatic receptors known to be modulated by environmental chemicals; importance in human hepatocyte functionality; and hepatotoxicity. […]
On to `CC(C)C(=O)OCC(C)(C)C(OC(=O)C(C)C)C(C)C` (stereo not given), for which the compound was called inactive.

As to `Cc1cc(O)ccc1Cl`, the result was inactive.

As to `CCCCCCOC(=O)c1ccccc1C(=O)OCCCCCC`, the outcome was inactive.

Take `C=CC(N)=O`: the result was inactive.

Turning to `COc1ccc(O)c(C(C)(C)C)c1`, the result was inactive.

Take `ClC(Cl)=C(c1ccc(Cl)cc1)c1ccc(Cl)cc1`: the call was inactive.

Take `CCC(=O)O[C@H]1CC[C@H]2[C@@H]3CCC4=CC(=O)CC[C@]4(C)[C@H]3CC[C@]12C`: the call was inactive.

For `O=C(NC(=O)c1c(F)cccc1F)Nc1cc(Cl)c(OC(F)(F)C(F)F)c(Cl)c1`, the compound was classed as inactive.

Regarding `O=C(O)C(F)(F)C(F)(F)C(F)(F)C(F)(F)C(F)(F)C(F)(F)C(F)(F)C(F)(F)F`, the AC50 is 83.4 µM (active).

Take `O=C(NC(=O)c1cc(F)c(F)cc1Cl)Nc1cc(F)ccc1N1CCC(C(=O)O)CC1`: the compound was called inactive.

With `CO/C=C(/C(=O)OC)c1ccccc1COc1cccc(C(F)(F)F)n1`, the compound was called inactive.

For the compound `Nn1cnnc1`, the outcome was inactive.

Consider `CC#Cc1cc(C)nc(Nc2ccccc2)n1`, for which the compound was classed as inactive.

In the case of `CCC(C)(c1ccc(O)cc1)c1ccc(O)cc1`, the outcome was inactive.

With `CCCN(CCC)N=O`, the compound was classed as inactive.

For the compound `CN(C)c1nc(=O)n(C2CCCCC2)c(=O)n1C`, the compound was called inactive.

Consider `Oc1ccc(C(c2ccc(O)cc2)(C(F)(F)F)C(F)(F)F)cc1`, for which the AC50 was 81.5 µM (active).

In the case of `Cc1cccc(C)c1N`, the result was inactive.

On to `Cc1ccccc1CO[C@@H]1C[C@@]2(C(C)C)CC[C@]1(C)O2`, for which the compound was called inactive.

Take `CC(C)(c1ccccc1)c1ccc(O)cc1`: the outcome was inactive.

As for `CN(C)CCO`, the result was inactive.

Regarding `CCC(C)c1cc([N+](=O)[O-])cc([N+](=O)[O-])c1O` (stereo not given), the AC50 is 17.1 µM (active).

Consider `Cc1ccccc1[N+](=O)[O-]`, for which the call was inactive.

For `O=S(=O)(O)C(F)(F)C(F)(F)C(F)(F)C(F)(F)F`, the result was inactive.

For the compound `O=NN(c1ccccc1)c1ccccc1`, the compound was classed as inactive.

Consider `O=C(O)C(F)(F)C(F)(F)C(F)(F)C(F)(F)C(F)(F)F`, for which the outcome was inactive.

For `O=C(O)C(F)(F)C(F)(F)C(F)(F)C(F)(F)C(F)(F)C(F)(F)C(F)(F)C(F)(F)C(F)(F)F`, the result was inactive.

Turning to `ClC1=C(Cl)[C@]2(Cl)[C@@H]3[C@@H]4C[C@@H]([C@H]5O[C@@H]45)[C@@H]3[C@@]1(Cl)C2(Cl)Cl`, the result was inactive.

As to `c1cc2ccc3cccc4ccc(c1)c2c34`, the compound was classed as inactive.

On to `CCOCCOC(C)=O`, for which the outcome was inactive.

As to `CCOP(=S)(OCC)SCSC(C)(C)C`, the call was inactive.

For `O=C(N[C@H]1CN2CCC1CC2)c1cc2ccoc2cn1`, the call was inactive.

For the compound `Clc1ccc(C(c2ccccc2Cl)C(Cl)(Cl)Cl)cc1` (stereo not given), the AC50 was 11.9 µM (active).

Take `C[C@]12CCC(=O)C=C1CC[C@@H]1[C@@H]2CC[C@]2(C)C(=O)CC[C@@H]12`: the compound was classed as inactive.

As for `Clc1ccc(Cl)cc1`, the outcome was inactive.

Take `CCCCCCCCCC[N+](C)(C)CCCCCCCCCC`: the AC50 is 94.6 µM (active).

With `Cc1ccccc1O`, the compound was called inactive.

For `CCCCCCCCOC(=O)c1ccccc1C(=O)OCCCCCCCC`, the outcome was inactive.

Turning to `ClC1=C(Cl)[C@]2(Cl)[C@@H]3[C@H]4C[C@H]([C@@H]5O[C@H]45)[C@@H]3[C@@]1(Cl)C2(Cl)Cl`, the outcome was inactive.

For the compound `CCNc1nc(NC(C)C)nc(SC)n1`, the outcome was inactive.

By AC50 is commonly meant the concentration giving half of the maximal activity seen.
